PAX8 reporter: lowers PAX8-driven luciferase in RMG-I cells; RMG-I TPO-luciferase reporter, SteadyGlo, 24 h; inhibition, % at 12.6 µM; hit rate 1.2% among 360,000; AID 652154;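 active = mean replicate inhibition at least 60% with every replicate also reaching 60%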;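 also: luciferase light reporting Pax8 driven TPO promoter activity; plate controls were median of neutral control wells for no effect and mitoxantrone controls for full effect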
CSC inhib: cancer stem cell inhibition; cancer stem cell-like cells viability, luminescence; inhibition, % at 7.5 µM; hit rate 1.1% among 300,000; AID 2717; in the data active = inhibition above about 75%; tested in HMLE shEcad cells
Gli-Sufu block: blocks Gli-Sufu signaling in a luciferase reporter. hit rate 0.74% among 340,000. AID 588413. Sufu-KO-LIGHT fibroblasts, Gli luciferase reporter luminescence. inhibition, % at 5 µM;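 active = inhibition above about 55%, limit read from the data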;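 also: 0% = DMSO-treated cells and 100% = wells with medium but no cells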
Mdm2 MdmX PPI: inhibitors of human Mdm2/MdmX interaction. O15151+Q00987. SaOS-2 split-luciferase Mdm2/MdmX complementation, luminescence. inhibition, % at 8 µM. hit rate 3% among 330,000;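 active = inhibition of at least 50% at 8 µM in the primary screen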
Beta apoptosis: blocks beta cell apoptosis. hit rate 0.8% among 300,000. INS-1E cytokine-induced death, ATP luminescence, 48 h; percent of positive-control rescue, neutral wells zero. AID 435005. protection from apoptosis, % (concentration not given with the values);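 active = Every replicate reaches about 75%, or at least half do and their mean reaches it too, limit read from the data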;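 also: 0% = cytokine-treated negative control wells and 100% = positive control rescue; higher means more ATP so stronger rescue from cytokine killing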
Shn3 inh set2: reduces Shn3 3'UTR luciferase signal in osteoblasts. Clone20 osteoblast Shn3 3'UTR firefly luciferase, 24 h. inhibition, % at 12.5 µM. hit rate 0.52% among 360,000. AID 588674;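 active = mean inhibition of at least 75% with every replicate also reaching 75%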;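 also: 0% = median of neutral control wells and 100% = pilot-screen positive control compound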
Gli-Sufu confirm: confirmation of Gli-SUFU pathway antagonists; shares compounds with Gli-Sufu block; Sufu-KO-LIGHT cells, Gli luciferase reporter, luminescence; inhibition, % at 5 µM; hit rate 40% among 2,500; AID 602428;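 active = mean inhibition at 5 µM reaching about 45%, limit read from the data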;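 also: plate controls were DMSO-treated cells for no effect and wells lacking cells for full effect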
SufuKO cytotox: cytotoxicity counter-screen for Gli-SUFU antagonists. cytotoxicity, % at 5 µM. shares compounds with Gli-Sufu block. hit rate 32% among 2,500. Sufu-KO-LIGHT cells cytotoxicity, ATP luminescence. AID 651994;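 active = mean cytotoxicity at 5 µM above about 25%, limit read from the data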;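 also: cells exposed to compound overnight for roughly 16 to 18 hours; plate controls were DMSO wells with cells for no effect and medium without cells for full effect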
Wnt3a cs: inhibits Wnt3a reporter, counter-screen for Gli-SUFU antagonists; shares compounds with Gli-Sufu block; Wnt-LIGHT cells, Wnt3a-driven luciferase reporter, luminescence; inhibition, % at 6.25 µM; hit rate 20% among 2,500; AID 651995;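 active = mean inhibition above about 25%, limit read from the data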
Starred values were filed as active, the others as inactive. The list is not random: actives were taken first. Their share in the collection is about 4%.

`N#Cc1ccc(OCC(=O)NNC(=S)NC2CCCCC2)cc1` gave PAX8 reporter -14.1, CSC inhib -2.7, Gli-Sufu block 57.7*, Mdm2 MdmX PPI -20.6, Beta apoptosis -12.5, Shn3 inh set2 -6.1, Gli-Sufu confirm 25.0, SufuKO cytotox 4.2 and Wnt3a cs -4.9.
For Cc1c(-c2ccccc2)nc(N)c(C#N)c1-c1cccnc1 the results were PAX8 reporter 10.6, CSC inhib -4.7, Gli-Sufu block 9.0, Mdm2 MdmX PPI 26.3, Beta apoptosis 0.1 and Shn3 inh set2 -4.4.
For CCCC(=O)NC(=S)Nc1cccc(Cl)c1N1CCCCC1 the results were Gli-Sufu block -0.8, Mdm2 MdmX PPI 30.7, Beta apoptosis 0.5 and Shn3 inh set2 -7.2.
`O=C(c1ccc2c(=O)n(C3CCCC3)c(=S)[nH]c2c1)N1CCCCCC1` gave PAX8 reporter 15.0, CSC inhib 42.4, Gli-Sufu block 56.9*, Mdm2 MdmX PPI 20.5, Beta apoptosis 38.4, Shn3 inh set2 69.3, Gli-Sufu confirm 51.4*, SufuKO cytotox 34.6* and Wnt3a cs -24.4.
CC(C)Cn1c(N)c(C(=O)COC(=O)C2Cc3ccccc3CN2S(C)(=O)=O)c(=O)n(C)c1=O (stereo not drawn) was read as PAX8 reporter 10.7, CSC inhib 46.7, Gli-Sufu block 55.6*, Mdm2 MdmX PPI 10.6, Beta apoptosis 26.6, Shn3 inh set2 84.9, Gli-Sufu confirm 61.5*, SufuKO cytotox 31.0* and Wnt3a cs 8.0.
For N#C[C@@H]1[C@@H](c2ccc(/C=C/c3ccccc3)cc2)[C@@H](CO)N1C(=O)C1CCC1 the results were PAX8 reporter -73.9.
COc1ccc(-c2c([C@H]3[C@@H]4C=CCC[C@@]4(C)C(=O)N3Cc3ccccc3)ccc3ccccc23)cc1OC was read as PAX8 reporter 35.7, CSC inhib -2.0, Gli-Sufu block -3.6, Mdm2 MdmX PPI 38.6, Beta apoptosis 13.7 and Shn3 inh set2 8.2.
`CNC[C@H]1OCCCC[C@H](C)Oc2ccc(NC(=O)c3ccncc3)cc2C(=O)N([C@H](C)CO)C[C@@H]1C` gave PAX8 reporter -4.9.
`CCOC(=O)c1c(NC(=O)C[n+]2ccc(Cc3ccccc3)cc2)sc(C)c1C` gave PAX8 reporter 14.5, CSC inhib -8.1, Gli-Sufu block 52.3, Mdm2 MdmX PPI 26.8, Beta apoptosis 77.6*, Shn3 inh set2 -2.4, Gli-Sufu confirm 36.2, SufuKO cytotox 15.0 and Wnt3a cs 5.7.
Cc1cc(C(=O)Nc2ccc3c(c2)C(=O)N(C)[C@H]2CC[C@@H](CC(=O)N[C@H](C)c4ccccc4)O[C@@H]2CO3)no1 was read as PAX8 reporter 2.1.
C[C@H](CO)N1C[C@H](C)[C@@H](CN(C)C(=O)C2CC2)Oc2cc(-c3cccc(F)c3)ccc2S1(=O)=O was read as PAX8 reporter -20.1.
Screening C[C@H]1CN([C@@H](C)CO)C(=O)CCCn2nncc2CO[C@@H]1CN(C)C(=O)CCCN(C)C returned PAX8 reporter 1.4.
O=C(/C=C/c1ccco1)NC(=S)Nc1ccc(C(=O)O)cc1 was read as PAX8 reporter -1.1, Gli-Sufu block 26.6, Mdm2 MdmX PPI -9.9 and Shn3 inh set2 -27.9.
`Cc1ccc(S(=O)(=O)N2CCSC2)cc1C` gave CSC inhib 6.0, Gli-Sufu block 55.6*, Mdm2 MdmX PPI -5.7, Beta apoptosis -1.1, Shn3 inh set2 15.8, Gli-Sufu confirm 13.1, SufuKO cytotox 8.0 and Wnt3a cs 12.2.
For N#C/C(=C/c1ccc(-c2ccc([N+](=O)[O-])cc2)o1)C(=O)Nc1nc(-c2cccs2)cs1 the results were PAX8 reporter -25.3, Gli-Sufu block 72.3*, Shn3 inh set2 10.2, Gli-Sufu confirm 83.8*, SufuKO cytotox 6.0 and Wnt3a cs 32.8*.
